Records with an inconclusive call do not appear. Entries that show only a call come without a potency. Active and inactive are the calls of the source. Unless noted, calls come from the whole dose curve; as a rule, active = well fitted curve in the direction sought with a large enough effect in the repeat runs; inconclusive = weak or mixed curves; inactive = no such curve, though single readings can be large; an effect the other way counts as inactive or inconclusive.
Tests used:
[1] = qHTS assay to identify aromatase inhibitors - cell viability counter screen (AID 743084);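 note: cells stimulated with testosterone during compound exposure; nearly all actives have a fitted effect of over 55% in size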
[2] = molecular target: Aryl hydrocarbon receptor (Homo sapiens) (UniProt P35869); assay: qHTS assay to identify small molecule that activate the aryl hydrocarbon receptor (AhR) signaling pathway (AID 743085);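 note: HG2L7.5c1 human HepG2 liver cells with stably integrated DRE-driven firefly reporter; series mostly up to about 70 µM; nearly all actives have a fitted effect of over 15% in size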
Chain of Aryl hydrocarbon receptor (Homo sapiens) (P35869 whole entry, looked up): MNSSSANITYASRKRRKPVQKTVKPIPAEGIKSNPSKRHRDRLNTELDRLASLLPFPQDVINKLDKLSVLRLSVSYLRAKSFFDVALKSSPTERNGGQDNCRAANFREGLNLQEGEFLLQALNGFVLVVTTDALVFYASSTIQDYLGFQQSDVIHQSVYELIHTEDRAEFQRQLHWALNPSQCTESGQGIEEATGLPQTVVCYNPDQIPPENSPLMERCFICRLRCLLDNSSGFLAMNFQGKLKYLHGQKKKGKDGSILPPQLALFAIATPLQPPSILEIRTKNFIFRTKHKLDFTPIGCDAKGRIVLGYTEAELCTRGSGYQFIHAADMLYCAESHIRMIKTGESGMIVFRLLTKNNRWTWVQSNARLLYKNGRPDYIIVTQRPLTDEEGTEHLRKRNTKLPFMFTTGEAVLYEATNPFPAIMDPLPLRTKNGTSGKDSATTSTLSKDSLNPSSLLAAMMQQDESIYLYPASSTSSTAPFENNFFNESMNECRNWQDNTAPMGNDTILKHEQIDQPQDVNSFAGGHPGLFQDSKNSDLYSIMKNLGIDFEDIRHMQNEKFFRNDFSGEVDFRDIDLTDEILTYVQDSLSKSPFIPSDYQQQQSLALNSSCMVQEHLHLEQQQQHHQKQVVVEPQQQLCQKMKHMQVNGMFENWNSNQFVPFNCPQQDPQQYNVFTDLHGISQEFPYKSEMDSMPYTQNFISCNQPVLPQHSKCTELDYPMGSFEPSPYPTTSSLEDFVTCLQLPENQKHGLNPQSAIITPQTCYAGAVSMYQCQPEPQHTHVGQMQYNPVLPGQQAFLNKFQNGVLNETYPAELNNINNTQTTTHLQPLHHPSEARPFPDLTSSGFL
Method in brief: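 Cell line HG2L7.5c1 (human hepatoma, 20× DRE-luc). Plated, 5 h 37C, compound/DMSO added, 24 h 37C. CellTiter-Fluor 30 min 37C → fluorescence; then ONE-Glo 30 min RT → luminescence.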

[3] = qHTS assay to identify small molecule antagonists of the peroxisome proliferator-activated receptor gamma (PPARg) signaling pathway - cell viability counter screen (AID 743194); conditions: Potency: co-treated with 50 nM rosiglitazone; note: nearly all actives have a fitted effect of over 55% in size
Method in brief: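 Viability was measured as CellTiter-Glo luminescence in GeneBLAzer PPARg UAS-bla HEK293H cells. These cells had been exposed 17 h at 37 C to compounds together with rosiglitazone at 50 nM final, with the beta-lactamase readout taken in the same wells.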

[4] = qHTS assay for small molecule agonists of the antioxidant response element (ARE) signaling pathway (AID 743202; active = well fitted activation curve with a large enough effect in the signal ratio in the repeat runs, not every such curve was filed as active; the % refers to the signal ratio; note: potency is the fitted concentration of half-maximal effect)
Method in brief: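 Quantitative high-throughput format in HepG2 cells bearing an integrated ARE-beta-lactamase reporter. Compound exposure lasted 16 h at 37 C, and fluorescence was read 2 h after adding LiveBLAzer B/G substrate at room temperature.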

[5] = qHTS assay for small molecule agonists of the antioxidant response element (ARE) signaling pathway - cell viability counter screen (AID 743203; calls by dose curve; note: nearly all actives have a fitted effect of over 55% in size)
Method in brief: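 HepG2 cells carrying ARE-driven beta-lactamase; 2,000 cells/well; 5 hrs plating; compound pinned from DMSO; 16 hrs 37C/5% CO2; CellTiter-Glo added; 30 min RT; luminescence.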

[6] = qHTS assay for small molecule activators of the heat shock response signaling pathway - cell viability counter screen (AID 743209); note: nearly all actives have a fitted effect of over 50% in size
Method in brief: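 Luminescence from CellTiter-Glo, added after the beta-lactamase FRET read, gave the viability signal. Cells were HSE-bla HeLa treated with DMSO-dissolved compounds for 5 h at 37 C following overnight plating.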

[7] = qHTS assay for small molecule activators of the heat shock response signaling pathway (AID 743210; active = well fitted activation curve with a large enough effect in the signal ratio in the repeat runs, with a control signal flat, not every such curve was filed as active; the % refers to the signal ratio;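 note: HeLa cells with beta-lactamase reporter driven by heat shock elements; series mostly up to about 63 µM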)
Method in brief: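 HeLa HSE-bla cells, overnight plating; cpd in DMSO 5 h, 37 C; LiveBLAzer B/G FRET substrate 2.5 h RT; fluorescence intensity read.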

[8] = qHTS assay to identify small molecule agonists of the peroxisome proliferator-activated receptor delta (PPARd) signaling pathway - cell viability counter screen (AID 743211); note: nearly all actives have a fitted effect of over 55% in size
Method in brief: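 HEK293H PPARd-bla, 3000 cells/well; 5 h preincubation 37C/5% CO2; cpd in DMSO, 17 h 37C; B/G FRET substrate 2 h RT; CellTiter-Glo 30 min RT, luminescence.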

[9] = qHTS assay to identify small molecule antagonists of the peroxisome proliferator-activated receptor delta (PPARd) signaling pathway - cell viability counter screen (AID 743213); note: nearly all actives have a fitted effect of over 50% in size
Method in brief: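 Viability counter-screen, qHTS format: PPARd-bla HEK293H, L165041 300 nM final, 17 h compound exposure at 37 C, CellTiter-Glo luminescence after 30 min RT.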

[10] = qHTS assay to identify small molecule agonists of the farnesoid-X-receptor (FXR) signaling pathway - cell viability counter screen (AID 743218); note: nearly all actives have a fitted effect of over 45% in size
Method in brief: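 HEK 293T FXR-bla cells; 5 h pre-incubation, 16 h compound exposure at 37 C; LiveBLAzer substrate 2 h RT, then CellTiter-Glo 30 min RT, luminescence.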

[11] = qHTS assay to identify small molecule antagonists of the farnesoid-X-receptor (FXR) signaling pathway - cell viability counter screen (AID 743221; active = well fitted cell-killing curve with a large enough effect in the repeat runs, not every such curve was filed as active; note: nearly all actives have a fitted effect of over 50% in size)
Method in brief: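 Luminescence from CellTiter-Glo measures cytotoxicity in GeneBLAzer FXR-UAS-bla HEK 293T cells. Cells were exposed to compounds with 50 uM chenodeoxycholic acid (final) for 16 h at 37 C, in wells also used for the reporter readout.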

[12] = molecular target: Vitamin D3 receptor (Homo sapiens) (UniProt P11473); assay: qHTS assay to identify small molecule agonists of the vitamin D receptor (VDR) signaling pathway (AID 743222; calls by dose curve)
Chain of Vitamin D3 receptor (Homo sapiens) (P11473 whole entry, looked up): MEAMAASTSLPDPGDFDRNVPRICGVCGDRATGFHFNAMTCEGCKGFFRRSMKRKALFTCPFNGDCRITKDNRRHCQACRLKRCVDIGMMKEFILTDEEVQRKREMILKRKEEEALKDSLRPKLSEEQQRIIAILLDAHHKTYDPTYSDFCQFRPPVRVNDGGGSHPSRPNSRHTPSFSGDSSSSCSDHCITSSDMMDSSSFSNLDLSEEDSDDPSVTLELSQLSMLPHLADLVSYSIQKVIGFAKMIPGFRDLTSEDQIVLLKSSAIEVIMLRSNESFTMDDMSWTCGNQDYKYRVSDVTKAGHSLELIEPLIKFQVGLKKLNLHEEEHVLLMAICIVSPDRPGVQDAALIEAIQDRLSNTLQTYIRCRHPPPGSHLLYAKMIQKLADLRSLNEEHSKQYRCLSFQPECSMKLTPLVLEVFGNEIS
Method in brief: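 VDR-bla cells, 2,000/well; 4 h preincubation 37C; cpd (DMSO) 16 h; LiveBLAzer B/G substrate 2 h RT; fluorescence intensity read.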

[13] = molecular target: Vitamin D3 receptor (Homo sapiens) (UniProt P11473); assay: qHTS assay to identify small molecule antagonists of the vitamin D receptor (VDR) signaling pathway (AID 743223; active = well fitted inhibition curve with a large enough effect in the signal ratio in the repeat runs, not every such curve was filed as active; the % refers to the signal ratio)
Method in brief: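 Antagonist mode uses 1alpha,25-dihydroxyvitamin D3 at 3 nM final as stimulus. VDR-bla cells receive compounds in DMSO, incubate 16 h at 37C, then a beta-lactamase FRET substrate for 2 h at room temperature before fluorescence measurement.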

[14] = molecular target: Peroxisome proliferator-activated receptor gamma (Homo sapiens) (UniProt P37231); assay: qHTS assay to identify small molecule antagonists of the peroxisome proliferator-activated receptor gamma (PPARg) signaling pathway (AID 743191; calls by dose curve; note: series mostly up to about 63 µM; nearly all actives have a fitted effect of over 30% in size)
Chain of Peroxisome proliferator-activated receptor gamma (Homo sapiens) (P37231 whole entry, looked up): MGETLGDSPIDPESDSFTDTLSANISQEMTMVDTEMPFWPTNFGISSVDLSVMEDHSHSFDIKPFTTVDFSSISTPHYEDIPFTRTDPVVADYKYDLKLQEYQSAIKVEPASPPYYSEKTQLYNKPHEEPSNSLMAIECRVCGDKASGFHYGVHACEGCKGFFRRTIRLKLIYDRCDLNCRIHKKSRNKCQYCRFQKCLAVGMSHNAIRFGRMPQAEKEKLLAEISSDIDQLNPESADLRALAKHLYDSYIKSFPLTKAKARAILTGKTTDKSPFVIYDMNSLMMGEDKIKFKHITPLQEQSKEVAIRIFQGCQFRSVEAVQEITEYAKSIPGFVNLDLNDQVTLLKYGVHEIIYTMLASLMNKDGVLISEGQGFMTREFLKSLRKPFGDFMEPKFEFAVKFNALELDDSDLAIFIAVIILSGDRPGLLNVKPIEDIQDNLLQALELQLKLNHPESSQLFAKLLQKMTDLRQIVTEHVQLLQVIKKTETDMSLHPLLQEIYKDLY
Method in brief: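 Beta-lactamase reporter under UAS control in HEK293H PPARg-bla cells; compound treatment 17 h at 37C. Read-out: fluorescence intensity after 1 h room-temperature incubation with LiveBLAzer B/G FRET substrate.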

[15] = molecular target: Bile acid receptor (Homo sapiens) (UniProt Q96RI1); assay: qHTS assay to identify small molecule antagonists of the farnesoid-X-receptor (FXR) signaling pathway (AID 743217; active = well fitted inhibition curve with a large enough effect in the signal ratio in the repeat runs, not every such curve was filed as active; the % refers to the signal ratio)
Chain of Bile acid receptor (Homo sapiens) (Q96RI1 whole entry, looked up): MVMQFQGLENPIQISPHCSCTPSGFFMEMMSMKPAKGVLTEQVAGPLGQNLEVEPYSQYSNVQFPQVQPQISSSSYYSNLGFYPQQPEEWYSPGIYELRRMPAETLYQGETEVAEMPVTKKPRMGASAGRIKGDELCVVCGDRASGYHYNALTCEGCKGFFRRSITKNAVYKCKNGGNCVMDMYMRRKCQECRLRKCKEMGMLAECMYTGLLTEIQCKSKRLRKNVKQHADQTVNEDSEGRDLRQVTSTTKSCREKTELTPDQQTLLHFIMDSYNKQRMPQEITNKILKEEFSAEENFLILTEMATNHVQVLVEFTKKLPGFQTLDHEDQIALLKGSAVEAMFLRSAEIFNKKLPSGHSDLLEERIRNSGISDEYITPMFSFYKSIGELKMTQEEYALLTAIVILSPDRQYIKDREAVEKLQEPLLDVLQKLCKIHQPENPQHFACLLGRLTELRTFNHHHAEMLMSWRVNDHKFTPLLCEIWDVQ
Method in brief: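 HEK 293T FXR-UAS-bla, 5000 cells/well; compound + CDCA 50 uM final; 16 h, 37 °C; B/G FRET substrate 2 h RT; fluorescence.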

[16] = molecular target: Bile acid receptor (Homo sapiens) (UniProt Q96RI1); assay: qHTS assay to identify small molecule agonists of the farnesoid-X-receptor (FXR) signaling pathway (AID 743220; active = well fitted activation curve with a large enough effect in the signal ratio in the repeat runs, not every such curve was filed as active; the % refers to the signal ratio)
Method in brief: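 Beta-lactamase reporter under UAS control in GeneBLAzer FXR HEK 293T cells (5000/well) measured with LiveBLAzer FRET substrate after 2 h at room temperature. Compound exposure lasted 16 h at 37C.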

[17] = qHTS assay to identify small molecule that activate the aryl hydrocarbon receptor (AhR) signaling pathway - cell viability counter screen (AID 743086);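 note: HepG2 liver cells carrying the AhR DRE luciferase reporter; series mostly up to about 70 µM; nearly all actives have a fitted effect of over 45% in size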
Method in brief: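 Cytotoxicity counter screen: CellTiter-Fluor signal (30 min, 37 C) in 4000 HepG2 cells/well carrying the DRE-luciferase reporter, following 24 h compound exposure at 37 C.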

[18] = molecular target: Peroxisome proliferator-activated receptor gamma (Homo sapiens) (UniProt P37231); assay: qHTS assay to identify small molecule agonists of the peroxisome proliferator-activated receptor gamma (PPARg) signaling pathway (AID 743094; active = well fitted activation curve with a large enough effect in the signal ratio in the repeat runs, not every such curve was filed as active; the % refers to the signal ratio)
Method in brief: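 Beta-lactamase FRET fluorescence was the read-out after a 1 h room-temperature substrate step, following 17 h compound treatment at 37C of HEK293H cells expressing a UAS-driven bla reporter responsive to PPARg.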

[19] = molecular target: Peroxisome proliferator-activated receptor delta (Homo sapiens) (UniProt Q03181); assay: qHTS assay to identify small molecule agonists of the peroxisome proliferator-activated receptor delta (PPARd) signaling pathway (AID 743212; calls by dose curve)
Chain of Peroxisome proliferator-activated receptor delta (Homo sapiens) (Q03181 whole entry, looked up): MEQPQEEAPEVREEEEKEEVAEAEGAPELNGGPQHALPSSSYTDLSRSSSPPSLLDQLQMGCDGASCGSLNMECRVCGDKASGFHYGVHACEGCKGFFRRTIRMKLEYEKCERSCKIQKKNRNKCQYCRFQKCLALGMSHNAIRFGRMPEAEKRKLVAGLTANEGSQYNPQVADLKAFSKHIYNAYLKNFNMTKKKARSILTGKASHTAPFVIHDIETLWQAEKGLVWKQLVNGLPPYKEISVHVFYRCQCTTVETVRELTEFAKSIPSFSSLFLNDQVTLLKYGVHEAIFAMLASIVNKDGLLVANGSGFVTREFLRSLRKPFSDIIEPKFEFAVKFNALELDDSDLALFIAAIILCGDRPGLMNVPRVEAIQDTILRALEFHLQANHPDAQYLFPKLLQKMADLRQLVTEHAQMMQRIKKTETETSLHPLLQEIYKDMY
Method in brief: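 HEK293H PPARd-bla cells; 5 h preincubation 37 C/5% CO2; compound (DMSO) 37 C; LiveBLAzer B/G FRET substrate 2 h RT; fluorescence intensity.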

[20] = molecular target: Peroxisome proliferator-activated receptor delta (Homo sapiens) (UniProt Q03181); assay: qHTS assay to identify small molecule antagonists of the peroxisome proliferator-activated receptor delta (PPARd) signaling pathway (AID 743215; active = well fitted inhibition curve with a large enough effect in the signal ratio in the repeat runs, not every such curve was filed as active; the % refers to the signal ratio;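 note: cells stimulated with agonist L165041 at 300 nM final during compound exposure; series mostly up to about 62 µM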)
Method in brief: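 Read-out is beta-lactamase FRET fluorescence, measured 2 h after substrate addition at room temperature. Beforehand, UAS-bla HEK293H cells carrying the PPARd reporter were exposed to compounds with L165041 at 300 nM final for 17 h at 37 C.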

Row | Compound | Potency [1] | Potency [2] | Potency [3] | Potency [4] | Potency [5] | Potency [6] | Potency [7] | Potency [8] | Potency [9] | Potency [10] | Potency [11] | outcome [12] | outcome [13] | Potency [14] | outcome [15] | outcome [16] | Potency [17] | outcome [18] | outcome [19] | Potency [20]
1 | O=C(NC(O)C(Cl)(Cl)Cl)NC(O)C(Cl)(Cl)Cl (stereo unspecified) | inactive | inactive | inactive | inactive | inactive | inactive | inactive | inactive | inactive | inactive | inactive | inactive | inactive | – | – | – | – | – | – | –
2 | Cc1ccc(S(=O)(=O)N[C@@H](CCCCN)C(=O)CCl)cc1 | – | inactive | inactive | inactive | inactive | inactive | – | – | inactive | inactive | inactive | – | – | inactive | inactive | inactive | – | – | – | –
3 | NC(=O)CS(=O)C(c1ccccc1)c1ccccc1 (stereo unspecified) | – | inactive | inactive | inactive | inactive | inactive | inactive | inactive | – | inactive | inactive | – | – | inactive | – | – | inactive | inactive | – | –
4 | O=CCCl | inactive | – | inactive | inactive | inactive | inactive | inactive | – | inactive | inactive | inactive | inactive | inactive | inactive | – | – | – | inactive | – | –
5 | C1CN2CCC1CC2 | – | – | inactive | inactive | inactive | inactive | inactive | inactive | – | inactive | inactive | – | – | inactive | inactive | inactive | – | – | inactive | inactive
6 | CCCOC(=O)c1cncn1C(C)c1ccccc1 (stereo unspecified) | – | – | inactive | inactive | inactive | inactive | inactive | inactive | – | inactive | inactive | – | – | inactive | – | – | – | – | inactive | inactive
7 | CON(C)C(=O)Nc1ccc(Br)cc1 | inactive | – | inactive | inactive | inactive | inactive | inactive | – | inactive | inactive | inactive | – | – | – | – | inactive | inactive | – | inactive | inactive
8 | c1ccc2c(c1)CCNC2 | inactive | – | inactive | inactive | inactive | inactive | inactive | inactive | inactive | inactive | inactive | inactive | inactive | inactive | – | – | inactive | – | inactive | inactive
9 | CC[C@@H](CO)NC(=O)[C@@H]1C=C2c3cccc4c3c(cn4C)C[C@H]2N(C)C1 | – | – | inactive | inactive | inactive | inactive | inactive | – | inactive | inactive | inactive | inactive | inactive | inactive | inactive | inactive | inactive | – | inactive | inactive
10 | N[C@@H]1C[C@H]1c1ccccc1 | inactive | – | inactive | inactive | inactive | inactive | inactive | – | inactive | inactive | inactive | – | inactive | inactive | inactive | inactive | – | inactive | inactive | inactive
11 | COc1cccc([C@@]2(O)CCCC[C@@H]2CN(C)C)c1 | – | inactive | inactive | inactive | inactive | inactive | inactive | – | inactive | inactive | inactive | – | – | inactive | – | – | – | inactive | inactive | –
12 | C=C1C[C@@H]2[C@H](CC[C@]3(C)C(=O)CC[C@@H]23)[C@@]2(C)C=CC(=O)C=C12 | – | inactive | inactive | 2.66 µM (active) | inactive | inactive | inactive | inactive | inactive | inactive | inactive | inactive | – | – | inactive | – | inactive | inactive | – | –
13 | C/C(=N\NC(=O)Nc1cc(F)cc(F)c1)c1ncccc1C(=O)O | inactive | – | inactive | inactive | inactive | inactive | inactive | inactive | inactive | – | inactive | inactive | inactive | – | inactive | inactive | inactive | inactive | – | –
14 | CC(C)(C)C(=O)C(Cl)Cl | – | – | – | – | inactive | inactive | inactive | inactive | inactive | inactive | inactive | inactive | inactive | – | – | – | inactive | – | inactive | inactive
15 | Cc1cccc2sc3nncn3c12 | inactive | – | inactive | 1.37 µM (active) | inactive | inactive | inactive | inactive | inactive | inactive | inactive | – | – | – | inactive | inactive | inactive | inactive | inactive | inactive
16 | COC[C@@H](NC(C)=O)C(=O)NCc1ccccc1 | – | – | inactive | – | inactive | inactive | inactive | inactive | – | inactive | inactive | inactive | – | inactive | – | – | – | – | inactive | inactive
17 | CCC(CC)(CNC(=O)CCCO)c1cccc(OC)c1 | – | – | inactive | inactive | inactive | inactive | inactive | – | inactive | inactive | inactive | inactive | inactive | inactive | – | – | – | – | inactive | –
18 | C=CCC1(C(C)CC)C(=O)NC(=O)NC1=O (stereo unspecified) | – | – | inactive | – | inactive | inactive | – | inactive | inactive | inactive | inactive | inactive | inactive | inactive | – | – | – | – | inactive | inactive
19 | C=CCCC#N | inactive | – | inactive | inactive | inactive | – | inactive | inactive | inactive | inactive | inactive | – | – | – | – | inactive | inactive | inactive | inactive | –
20 | CCOP(=S)(OCC)SCCl | – | inactive | inactive | inactive | inactive | inactive | inactive | inactive | inactive | inactive | inactive | – | – | inactive | inactive | inactive | inactive | inactive | – | –

Reference: PubChem BioAssay (Tox21)
